From PubChem BioAssay (EPA / NIEHS)
Where “and” joins values, the source holds several entries; their conditions need not be identical. Identical values can stand only once. Some structures have more than one record in an assay (separate samples or runs), and their calls can disagree. Calls of active or inactive are those of the source. The calls were made as follows: active = hit-call score of the fitted dose curve at least 0.9, where 1 is the maximum; inactive = score below 0.9.

Assays:
[1] = read-out: Interleukin-8 (IL8), CXCL8 (gene 3576); test: BSK_CASM3C_IL8: BioMAP Diversity Plus: CASM3C Assay for Interleukin-8 (IL8) Biomarker Activity (AID 2283042); conditions: primary human coronary artery smooth muscle cells; actives raise or lower the signal;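 also: IL-8 protein level quantified by ELISA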
[2] = read-out: Human Leukocyte Antigen - DR isotype (HLADR), HLA-DRA (gene 3122); test: BSK_CASM3C_HLADR: BioMAP Diversity Plus: CASM3C Assay for Human Leukocyte Antigen - DR isotype (HLADR) Biomarker Activity (AID 2283043); conditions: primary human coronary artery smooth muscle cells; actives raise or lower the signal;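 also: cell-surface HLA-DR protein level quantified by ELISA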
[3] = read-out: Macrophage colony-stimulating factor (MCSF), CSF1 (gene 1435); test: BSK_CASM3C_MCSF: BioMAP Diversity Plus: CASM3C Assay for Macrophage colony-stimulating factor (MCSF) Biomarker Activity (AID 2283044); conditions: primary human coronary artery smooth muscle cells; actives raise or lower the signal;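 also: M-CSF protein amount quantified by ELISA after 24 h exposure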
[4] = read-out: Low-density lipoprotein receptor (LDLR), LDLR (gene 3949); test: BSK_CASM3C_LDLR: BioMAP Diversity Plus: CASM3C Assay for Low-density lipoprotein receptor (LDLR) Biomarker Activity (AID 2283045); conditions: primary human coronary artery smooth muscle cells; actives raise or lower the signal;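 also: LDLR protein level on the cell surface quantified by ELISA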
[5] = read-out: Monocyte Chemoattractant Protein-1 (MCP1), CCL2 (gene 6347); test: BSK_CASM3C_MCP1: BioMAP Diversity Plus: CASM3C Assay for Monocyte Chemoattractant Protein-1 (MCP1) Biomarker Activity (AID 2283046); conditions: primary human coronary artery smooth muscle cells; actives raise or lower the signal;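 also: MCP-1 level quantified by ELISA 24 h after dosing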
[6] = BSK_CASM3C_Proliferation: Cell Proliferation Assessment in the BioMAP Diversity Plus: CASM3C Assay (AID 2283047); conditions: primary human coronary artery smooth muscle cells;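 also: sulforhodamine B total protein stain as relative cell number at 560 nm; sub-confluent cells exposed 48 h before staining; fitted both ways against DMSO so gain or loss of cell number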
[7] = read-out: Monokine induced gamma interferon (MIG), CXCL9 (gene 4283); test: BSK_CASM3C_MIG: BioMAP Diversity Plus: CASM3C Assay for Monokine induced gamma interferon (MIG) Biomarker Activity (AID 2283048); conditions: primary human coronary artery smooth muscle cells; actives raise or lower the signal;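 also: MIG protein level measured by ELISA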
[8] = read-out: serum amyloid A (SAA), SAA1 (gene 6288); test: BSK_CASM3C_SAA: BioMAP Diversity Plus: CASM3C Assay for serum amyloid A (SAA) Biomarker Activity (AID 2283049); conditions: primary human coronary artery smooth muscle cells; actives raise or lower the signal;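 also: SAA protein level quantified by ELISA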
[9] = BSK_CASM3C_SRB: Viability Assessment in the BioMAP Diversity Plus: CASM3C Assay (AID 2283050); conditions: primary human coronary artery smooth muscle cells;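 also: total protein by SRB staining as cytotoxicity measure in parallel cultures; cells exposed to compound for 24 h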
[10] = read-out: Thrombomodulin, THBD (gene 7056); test: BSK_CASM3C_Thrombomodulin: BioMAP Diversity Plus: CASM3C Assay for Thrombomodulin Biomarker Activity (AID 2283051); conditions: primary human coronary artery smooth muscle cells; actives raise or lower the signal;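 also: thrombomodulin protein level measured by ELISA 24 h after dosing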

Measured: AC50

CCc1ccc(C(c2ccc(CC)cc2)C(Cl)Cl)cc1
inactive: all assays above

FC(F)(Br)C(F)(F)C(F)(F)C(F)(F)C(F)(F)C(F)(F)Br
inactive: all assays above

FC(F)(F)C(F)(F)C(F)(F)C(F)(F)C(F)(F)C(F)(F)CC1CO1 (configuration not stated)
inactive: all assays above

O=S(=O)(OCC(F)F)C(F)(F)F
inactive: all assays above

CCCCCCC(C)OC(=O)CCCCC(=O)OC(C)CCCCCC (configuration not stated)
inactive: all assays above

FC(F)(F)C(F)(F)C(F)(F)N(C(F)(F)C(F)(F)C(F)(F)F)C(F)(F)C(F)(F)C(F)(F)F
inactive: all assays above

OCCCC(F)(F)C(F)(F)C(F)(F)C(F)(F)C(F)(F)C(F)(F)C(F)(F)F
active: [1] 49 µM | [2] 23.3 µM and 49 µM | [3] 22.1 µM and 43.6 µM | [4] 43.7 µM and 45.9 µM | [5] 38.3 µM and 28.9 µM | [6] 18.4 µM and 20.3 µM | [7] 41.7 µM and 41.9 µM | [8] 37.6 µM and 22.7 µM | [9] 22.6 µM and 25.1 µM
inactive: [1] | [10]

N=C(N)C(F)(F)C(F)(F)C(F)(F)C(F)(F)C(F)(F)C(F)(F)C(F)(F)F
active: [2] 30 µM | [4] 27.1 µM | [6] 46.1 µM
inactive: [1] | [2] | [3] | [4] | [5] | [6] | [7] | [8] | [9] | [10]

OCC(F)(F)C(F)(F)C(F)(F)C(F)(F)C(F)(F)C(F)(F)F
active: [6] 46.6 µM and 54.9 µM
inactive: all other assays above

O=S(=O)(OCCOC(F)(F)F)C(F)(F)F
inactive: all assays above

OCC(F)(F)C(F)(F)C(F)(F)C(F)F
active: [4] 0.292 µM
inactive: [1] | [2] | [3] | [4] | [5] | [6] | [7] | [8] | [9] | [10]

Nc1ccc([N+](=O)[O-])cc1O
active: [10] 20 µM
inactive: all other assays above

O=C(O)C(F)(F)C(F)(F)F
inactive: all assays above

C=CC(F)(F)C(F)(F)C(F)(F)C(F)(F)C(F)(F)C(F)(F)C(F)(F)C(F)(F)F
inactive: all assays above

FC(F)(F)C(F)(F)C(F)(F)C(F)(F)CCI
inactive: [1] | [2] | [3] | [4] | [5] | [6] | [7] | [8] | [9] | [10]
active: [7] 18.7 µM

FC(F)(F)C(F)(F)C(F)(F)C(F)(F)C(F)(F)CCI
active: [6] 7.99 µM and 30 µM
inactive: all other assays above

Oc1ccc(Nc2ccccc2)cc1
active: [2] 2.54 µM | [4] 2.43 µM | [6] 30.1 µM | [10] 5.45 µM
inactive: all other assays above

O[Si](c1ccccc1)(c1ccccc1)c1ccccc1
active: [6] 20 µM
inactive: all other assays above

FC1CC(F)(F)C(F)(F)C1(F)F (configuration not stated)
inactive: all assays above

O=C(O)C(F)(F)C(F)(F)C(F)F
inactive: [1] | [2] | [3] | [4] | [5] | [6] | [7] | [8] | [9] | [10]
active: [8] 5.48 µM

CCCCNc1ccccc1
inactive: all assays above

C#C[C@]1(O)CC[C@H]2[C@@H]3CCc4cc(OC)ccc4[C@H]3CC[C@@]21C
active: [6] 0.253 µM
inactive: all other assays above

CCCCCCCCCCCCCCCC[N+](C)(C)Cc1ccccc1
active: [1] 4.79 µM | [2] 2.56 µM | [3] 1.89 µM | [4] 9.64 µM | [5] 3500 nM | [6] 1.29 µM | [7] 5.11 µM | [8] 2.59 µM | [9] 5.23 µM
inactive: [10]

CCCCC(CC)COP(=O)(O)OCC(CC)CCCC (configuration not stated)
inactive: all assays above

O=P(O)(O)OCCC(F)(F)C(F)(F)C(F)(F)C(F)(F)C(F)(F)C(F)(F)F
active: [5] 258 nM | [8] 0.457 µM
inactive: [1] | [2] | [3] | [4] | [5] | [6] | [7] | [8] | [9] | [10]

O=C(CC(=O)C(F)(F)C(F)(F)F)C(F)(F)F
inactive: all assays above

O=C(O)C(F)(F)C(F)(F)C(F)(F)C(F)(F)C(F)(F)C(F)(F)C(F)(F)C(F)(F)C(F)(F)C(F)(F)C(F)(F)C(F)(F)F
active: [2] 16.1 µM | [8] 2.34 µM and 3.54 µM | [10] 13.3 µM
inactive: [1] | [2] | [3] | [4] | [5] | [6] | [7] | [9] | [10]

CC(CCl)OP(=O)(OC(C)CCl)OC(C)CCl (configuration not stated)
active: [3] 0.0398 µM | [5] 19.1 nM
inactive: all other assays above

FC(F)(F)C(F)(F)C(F)(F)CI
inactive: all assays above

CS(C)(=O)=O
inactive: all assays above

O=C(O)C(F)(F)C(F)(F)C(F)(F)C(F)(F)C(F)(F)C(F)(F)C(F)(F)C(F)(F)Cl
inactive: all assays above

C=CC(=O)OCC(F)(F)C(F)(F)C(F)(F)C(F)(F)COC(=O)C=C
inactive: [1] | [2] | [4] | [10]
active: [2] 17.8 µM | [3] 34.9 µM and 30 µM | [4] 12.2 µM | [5] 45.8 µM and 44 µM | [6] 18.9 µM and 31.4 µM | [7] 28.6 µM and 31 µM | [8] 22.9 µM and 16.1 µM | [9] 43 µM and 43.7 µM

FC(F)(I)C(F)(F)C(F)(F)C(F)(F)I
active: [1] 47.5 µM and 48.2 µM | [2] 50.5 µM | [3] 47.5 µM and 50.2 µM and 46.8 µM | [4] 23.6 µM and 43.5 µM | [5] 44.4 µM and 46 µM and 46.1 µM | [6] 43.4 µM and 49.7 µM and 43.9 µM | [7] 44.3 µM and 48.1 µM and 46.8 µM | [8] 47.5 µM and 45 µM and 47.6 µM | [9] 43.5 µM and 47.2 µM and 48.7 µM
inactive: [1] | [2] | [4] | [10]

CCCCCCCOC(=O)c1ccccc1C(=O)OCCCCCCC
inactive: all assays above

O=C(O)C(F)(F)C(F)(F)C(F)(F)C(F)(F)C(F)(F)C(F)(F)C(F)(F)C(F)(F)C(F)(F)C(F)(F)C(F)(F)C(F)(F)C(F)(F)F
active: [5] 33.9 nM
inactive: [1] | [2] | [3] | [4] | [5] | [6] | [7] | [8] | [9] | [10]
